Here are results for 37 molecules from PubChem BioAssay (NCI).

Compounds without any hit were thinned out: in the full panel of roughly 83,000, 20% have a hit.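 Growth was measured after 48 h exposure to one concentration of compound in 96-well plates. Values under 10 count as active.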 Activity calls are given as the source filed them.

For the assay, the system named is HOP-62 NSCLC. The assay is described as follows: NCI-60 one-dose screen, 48 h (100 = growth as untreated, 0 = no growth, -100 = all killed). To be noted: 10 µM unless noted.
Regarding `ClCCN(CCCl)C(c1ccccc1)c1ccc(Cl)cc1` (configuration not stated), the growth was 108% (inactive). As for `CCCCn1cc(C(=O)/C(C#N)=C/c2cc3ccccc3nc2Cl)c2cc(OC)ccc21`, the figure is 86.1% (inactive). As for `CCCCNCCc1ccccn1`, the figure is 107% (inactive); as for `CC(=O)C1C(=O)N(C)C(=O)N(C)C1=O`, 98.6% (inactive). As for `CC1(C)N=C(N)N=C(N)N1c1cccc(C(=O)Nc2cccc(S(=O)(=O)F)c2)c1`, the figure is 105% (inactive); as for `C[C@]12CC[C@@H]3C4=C(CC[C@H]3[C@@H]1CC[C@@H]2O)CC(=O)CC4`, 103% (inactive); as for `Oc1ccccc1OB(Oc1ccccc1O)N(CCCl)CCCl`, 104% (inactive).

`NC(Cc1ccc2c(c1)OCO2)c1ccc2c(c1)OCO2` (configuration not stated): the growth is 105% (inactive). For `COc1ccc(-c2ccc(OC)c(OC)c2OC)cc1`, the growth is 26.9% (inactive).

For `CC1(C)N=C(N)N=C(N)N1c1ccc(CCCCc2ccc(S(=O)(=O)F)cc2)c(Cl)c1`, the growth was 5.05% (active).

Turning to `COc1ccc(C2=NN(c3ccccc3)C(c3sc(N(CCCl)CCCl)nc3Cl)C2)cc1` (configuration not stated), the growth is 80.1% (inactive).

In the case of `N#CC1c2ccccc2C=CN1C(=O)c1ccc(N(CCCl)CCCl)cc1` (configuration not stated), the growth was 91.1% (inactive).

In the case of `Cc1ccc(N)cc1[As]=[As]c1cc(N)ccc1C` (configuration not stated), the growth is 14.9% (inactive). As for `C/C(=N/OC(=O)N(C)C)c1cc(Cl)ccc1Cl`, the figure is 95.6% (inactive); as for `CCC(C)[C@H]1O[C@]2(C=C[C@@H]1C)C[C@@H]1C[C@@H](C/C=C(\C)[C@@H](OC3C[C@H](OC)C(O[C@H]4C[C@H](OC)[C@@H](O)[C@H](C)O4)[C@H](C)O3)[C@@H](C)/C=C/C=C3\CO[C@@H]4[C@H](O)C(C)=C[C@@H](C(=O)O1)[C@]34O)O2` (some centres not stated), -6% (active); as for `CC1(C)N=C(N)N=C(N)N1c1ccc(CCCCc2ccc(S(=O)(=O)F)cc2)cc1`, 31.9% (inactive).

In the case of `Cc1ccc(C(=O)C2CN(C)CCC2(O)c2ccc(C)cc2)cc1` (configuration not stated), the growth is 140% (inactive). In the case of `O=S(=O)(O)c1ccc(-c2ccc([As](=O)(O)O)cc2)cc1`, the growth is 98.6% (inactive). `O=C1NC(=O)C(CN2C(=O)C3(c4ccccc42)[C@H](Cl)C(=O)N3c2ccccc2)C(=O)N1` (some centres not stated): the growth is 66.3% (inactive). Consider `C=CCC1(CC)C(=O)NC(=S)NC1=O`, for which the growth is 97.9% (inactive). As to `C/C(=N/OC(=O)N(C)C)c1ccc(Cl)cc1Cl`, the growth is 98.2% (inactive). As for `CCC[CH2][Sn]([CH2]CCC)([CH2]CCC)[O]C(=O)CC`, the figure is -88.9% (active); as for `O=C(NCc1ccc([N+](=O)[O-])cc1)Nc1ccc(S(=O)(=O)F)cc1`, 70.5% (inactive). As to `n1nc(-c2nonc2-c2nn[nH]n2)n[nH]1`, the growth is 112% (inactive). Turning to `CNC(=O)Oc1ccccc1-c1ccccc1`, the growth is 103% (inactive). Regarding `CC1(C)N=C(N)N=C(N)N1c1ccc(OCCCCOc2ccc(S(=O)(=O)F)cc2)c(Cl)c1`, the growth is 28.3% (inactive). Turning to `CCCCOC(=O)c1ccccc1C(=O)O.CCCCOC(=O)c1ccccc1C(=O)O.[Cu+2]`, the growth was 127% (inactive).

On to `O=[N+]([O-])c1ccc2cnn(CSP(=S)(c3ccccc3)c3ccccc3)c2c1`, for which the growth is 59.3% (inactive).

For `NC(=O)C(Cl)Cl`, the growth is 102% (inactive). As for `CCN(CC)c1ccc(C=C2C(=O)NC(=S)NC2=O)cc1`, the figure is 98.1% (inactive). Turning to `Clc1ccc(SSC(Cl)(Cl)Cl)cc1`, the growth was 106% (inactive).

`[O]=[Sn]([CH]1CCCCC1)[CH]1CCCCC1`: the growth was -91.8% (active). In the case of `ClCCN(CCCl)c1nc(Cl)c(C2CC(c3ccccc3)=NN2c2ccccc2)s1` (configuration not stated), the growth was 79.5% (inactive). Take `CC(=O)C1CCC2C3CC=C4CC(OC(=O)Cc5ccc(N(CCCl)CCCl)cc5)CCC4(C)C3CCC12C` (configuration not stated): the growth is 112% (inactive). As for `Cc1ccccc1O`, the growth is 95.4% (inactive). Consider `O=[N+]([O-])c1ccccc1N1CCNCC1`, for which the growth is 89.4% (inactive).

`CC(=O)Nc1ccc(C=C2C(=O)NC(=O)NC2=O)cc1`: the growth was 103% (inactive).
